Source: PubChem (The Scripps Research Institute Molecular Screening Center)
Shown are actives, neighbours in structure and some others; about 2.8% of the full set was active somewhere.
pPAFAH inh: inhibitors of human plasma PAF acetylhydrolase (pPAFAH) | AID 463082 | recombinant pPAFAH, FP-rhodamine probe fluorescence polarization | 330,000 compounds, 1.5% hits | Q13093 | inhibition, % at 3.39 µM;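 active = inhibition above the mean inhibition across the screen plus 3 SD, cut at about 25% in these data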;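 also: inhibitors block binding of the rhodamine activity-based probe so polarization drops; 0% = enzyme with DMSO and 100% = wells lacking pPAFAH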
DAGLB inh: diacylglycerol lipase beta (human) inhibition; inhibition, % at 5.17 µM; Q8NCG7; 340,000 compounds, 0.059% hits; HEK293T DAGLB membrane lysate, EnzChek fluorogenic substrate; in the data active = inhibition above about 34%;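 also: 0% = enzyme with vehicle and 100% = wells lacking enzyme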
Target sequence (Q8NCG7 whole entry, looked up): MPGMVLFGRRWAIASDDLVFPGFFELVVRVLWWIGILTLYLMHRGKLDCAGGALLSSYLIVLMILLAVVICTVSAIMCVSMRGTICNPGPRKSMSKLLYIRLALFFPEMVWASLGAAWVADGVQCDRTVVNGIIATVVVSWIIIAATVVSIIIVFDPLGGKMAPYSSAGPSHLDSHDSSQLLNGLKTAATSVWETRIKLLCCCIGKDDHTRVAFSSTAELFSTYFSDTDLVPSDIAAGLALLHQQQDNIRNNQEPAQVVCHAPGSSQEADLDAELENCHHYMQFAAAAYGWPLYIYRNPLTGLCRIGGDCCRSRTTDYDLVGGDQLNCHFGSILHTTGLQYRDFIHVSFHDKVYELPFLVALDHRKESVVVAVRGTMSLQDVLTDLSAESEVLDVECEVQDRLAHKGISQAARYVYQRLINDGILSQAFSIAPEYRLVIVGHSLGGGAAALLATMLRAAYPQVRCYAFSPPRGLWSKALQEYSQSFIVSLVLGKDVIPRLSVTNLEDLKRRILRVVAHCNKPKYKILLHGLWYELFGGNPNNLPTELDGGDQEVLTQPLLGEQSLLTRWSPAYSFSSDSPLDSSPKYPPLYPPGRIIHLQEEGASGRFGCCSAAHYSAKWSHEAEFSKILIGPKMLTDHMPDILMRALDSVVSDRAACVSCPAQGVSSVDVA
PAFAH2 FP inh: PAFAH2 (human) inhibition. inhibition, % at 3.39 µM. recombinant PAFAH2, FP-rhodamine activity probe, fluorescence polarization. 340,000 compounds, 0.99% hits;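 active = inhibition above the mean over all tested compounds plus 3 SD, cut at about 30% in these data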;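 also: inhibitors block probe labeling of enzyme so polarization drops; 0% = enzyme with DMSO and 100% = wells lacking PAFAH2 protein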
HTRA1 inh: HTRA1 (human) protease inhibition | Q92743 | recombinant HTRA1, FP-rhodamine activity-based probe, fluorescence polarization | inhibition, % at 5.96 µM | 340,000 compounds, 0.5% hits | AID 504803; in the data active = inhibition above about 36%;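 also: 0% = enzyme with DMSO and 100% = wells lacking enzyme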
PAFAH1B2 inh: inhibitors of human PAFAH1B2. P68402. 340,000 compounds, 1.2% hits. recombinant PAFAH1B2, FP-rhodamine activity probe, fluorescence polarization. inhibition, % at 3.39 µM;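 active = inhibition above the mean of all tested compounds plus 3 SD, cut at about 24% in these data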;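 also: 0% = enzyme with DMSO and 100% = wells lacking PAFAH1B2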
PAFAH1B3 inh: inhibitors of human PAFAH1B3 | recombinant PAFAH1B3, FP-rhodamine probe, fluorescence polarization | inhibition, % at 3.39 µM | 340,000 compounds, 0.28% hits | AID 492972;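 active = inhibition above the screen-wide average of all tested compounds plus 3 SD, cut at about 25% in these data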;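 also: 0% = enzyme with DMSO only and 100% = wells lacking PAFAH1B3 protein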
PAFAH2 FP conf: confirmation of human PAFAH2 inhibitors; shares compounds with PAFAH2 FP inh; recombinant PAFAH2, FP-rhodamine activity probe, fluorescence polarization; inhibition, % at 3.39 µM; 2,300 compounds, 65% hits; AID 493030;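 active = mean inhibition over three repeats above a set limit taken from the earlier primary screen, cut at about 30% in these data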;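 also: inhibitor blocks binding of rhodamine activity probe so polarization falls; 0% = enzyme with DMSO and 100% = wells lacking PAFAH2 protein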
* = called active by the depositor; x = not tested or not shown.

SMILES	pPAFAH inh	DAGLB inh	PAFAH2 FP inh	HTRA1 inh	PAFAH1B2 inh	PAFAH1B3 inh	PAFAH2 FP conf
Cc1nccc(-c2cccc(N/N=C(\C#N)C(=O)c3ccccc3)c2)n1	22	9	3	1	-1	5	x
O=C(COC(=O)c1c[nH]c2ccccc12)Nc1ccc([N+](=O)[O-])cc1	4	-3	73*	-27	-1	8	73*
Cc1cccn2c(=O)nc(SCC(=O)Nc3ccc4c(c3)OCCO4)nc12	5	-1	-6	-5	-1	9	x
CCOc1ccc(C(=O)OCC(=O)NCCCc2ccccc2)cc1	13	-15	55*	-2	1	-2	35*
Cc1sc2nc(-c3ccco3)oc(=O)c2c1C	-2	-4	62*	-31	0	11	47*
Cc1ccc([N+](=O)[O-])cc1NC(=S)NC(=O)c1c(Cl)cnn1C	x	-3	-3	7	3	17	x
O=C(COC(=O)c1ccc2c(c1)OCO2)Nc1ccccc1F	6	-4	54*	8	2	7	49*
COc1cc(/C=C/C(=O)OCC(=O)N2CCCc3ccccc32)ccc1OCC#N	2	-5	40*	-2	-3	0	19
CC1=CC(C)(C)NC(=S)N1CCO	x	-2	-2	2	7	5	x
Cc1cc(OC(=O)c2cc([N+](=O)[O-])ccc2Cl)c([N+](=O)[O-])c(=O)[nH]1	2	1	-8	3	6	9	x
CN(C)/C=C/C(=O)c1ncc(C(F)(F)F)cc1Cl	5	0	1	3	0	1	x
Oc1oc(-c2ccccc2)nc1C=NCc1ccncc1	15	1	52*	4	1	8	37*
CSc1nc(N)nc2c1ncn2CC(=O)N[C@H](CO)Cc1c[nH]c2ccccc12	3	-2	38*	1	7	-1	3
Cc1nc(C)c(C(=O)OCC(=O)Nc2cccc(C)c2C)s1	15	-1	66*	-5	1	2	51*
Cc1noc(C)c1NC(=O)N(C)C[C@H]1Oc2ccc(NS(=O)(=O)c3ccc(F)cc3)cc2C(=O)N([C@H](C)CO)C[C@@H]1C	3	2	3	-1	5	12	x
N=C(N)N1CCN(Cc2ccccc2)CC1	0	x	x	x	x	x	x
CC(=O)Oc1ccc2nc(-c3ccc(Br)o3)oc(=O)c2c1	6	-1	46*	-3	7	-1	45*
CC(C)Cc1csc(NC(=O)c2ccccc2Cl)c1C(=O)O	0	4	5	-2	2	2	x
CN1C(=O)CC(NNC(=O)c2ccccc2)C1=O (stereo not given)	-1	1	-2	1	1	-4	x
O=C(COC(=O)c1ccccc1Br)NC1CCCC1	7	-1	52*	-1	6	4	35*
COc1cc(/C=N/Nc2ccc(Cl)c(C(=O)O)c2)ccc1OC(=O)c1ccc(F)cc1	3	4	4	-2	1	12	x
COc1cc(C(=O)OCC(=O)Nc2cccc(S(=O)(=O)N3CCCC3)c2)ccc1OCC(C)C	3	-4	45*	-28	-7	0	45*
COc1cccc(/C=C/C(=O)OCC(=O)Nc2cc(C(F)(F)F)ccc2Cl)c1	2	-15	33*	-16	-3	2	24
O=C(COC(=O)/C=C/c1ccccc1)Nc1ccccc1Br	9	-16	64*	3	3	-3	54*
O=C(N/N=C/c1cc([N+](=O)[O-])ccc1O)C1CCCCC1	8	-4	59*	10	9	7	41*
SMILES	pPAFAH inh	DAGLB inh	PAFAH2 FP inh	HTRA1 inh	PAFAH1B2 inh	PAFAH1B3 inh	PAFAH2 FP conf
Cc1ccc(-c2csc(/C(C#N)=C(\O)CCl)n2)cc1	x	19	33*	-4	-4	0	31*
CS/C(N)=N/N=C/c1cc(Br)cc(Br)c1O	18	1	63*	20	6	2	43*
CCCn1nnc(NC(=O)COc2ccc(Cl)cc2)n1	-1	-1	3	-1	3	8	x
COc1ccc(CCNc2oc(-c3cccc4ccccc34)nc2P(=O)(OC)OC)cc1OC	3	3	-4	7	0	8	x
O=C(OCc1nc(-c2ccccc2Cl)no1)c1ccco1	-2	-5	42*	2	0	6	41*
O=C(COC(=O)c1cc(S(=O)(=O)N2CCOCC2)ccc1O)NCc1ccc2c(c1)OCO2	x	3	3	0	0	-3	x
CCOc1ccc(C(=O)COC(=O)Cn2[nH]c(=O)c3ccccc3c2=O)cc1	x	-1	x	-4	x	x	x
CC(C)(C)c1ccc(C(=O)NCCC(=O)N2CCC3(CC2)NCCc2[nH]cnc23)cc1	5	0	7	1	2	7	x
NS(=O)(=O)c1cccc(NC(=O)CCC(=O)c2cccs2)c1	0	-1	2	-1	5	-1	x
CC(=O)Nc1ccc(C(=O)OCc2ccc(Cl)c(Cl)c2)cc1	1	-3	61*	-31	5	4	63*
CN(Cc1ccon1)C(=O)C1CCC(=O)N(Cc2ccc(Cl)cc2)C1 (stereo not given)	1	-1	-2	3	3	9	x
Cc1ccc(S(=O)(=O)NCC(C)NC(=O)CN2CCOCC2)cc1 (stereo not given)	5	2	-1	-3	0	8	x
Cc1oc2c(c1C(=O)NC(Cc1c[nH]c3ccccc13)C(=O)O)CCCC2 (stereo not given)	8	3	39*	-1	4	4	15
O=C(CNC(=O)C12CC3CC(CC(C3)C1)C2)N1CCN(S(=O)(=O)/C=C/c2ccccc2)CC1	3	-1	35*	-4	8	7	24
COc1cc(COc2ccc3c(C)c(CC(=O)O)c(=O)oc3c2C)cc(OC)c1OC	-9	1	10	5	2	4	x
Cc1ccc(-c2ccc(/C=C3\C(=O)ON=C3c3ccccc3)o2)c([N+](=O)[O-])c1	19	10	32*	9	12	5	25
C=CCOc1ccc(/C=C/C(=O)OCC(=O)NCCCc2ccccc2)cc1	9	-10	17	-5	0	-4	x
CCCCNC(=O)c1ccccc1SCC(=O)NC1CCCCCCC1	0	-3	36*	-3	5	5	28
O=C(NNC(=O)c1ccccc1F)c1ccc(S(=O)(=O)N2CCCC2)cc1	1	3	-2	1	4	9	x
CN(C(=O)COC(=O)c1cc(S(=O)(=O)N2CCOCC2)ccc1Cl)C1CCS(=O)(=O)C1 (stereo not given)	2	-2	-2	5	3	5	x
CCNc1ccc(C(=O)OCC(=O)Nc2cc(C)on2)cc1[N+](=O)[O-]	2	2	31*	8	-2	14	31*
